From PubChem BioAssay (Tox21)
Results filed as inconclusive are left out. Calls of active or inactive are those of the source. Calls follow the shape of the full dose curve.

Each compound was assayed against 5-hydroxytryptamine receptor 2A (Homo sapiens) (UniProt P28223) (assay: 5-hydroxytryptamine receptor 2A (HTR2A) small molecule agonists, cell-based qHTS assay (AID 1963587; also: nearly all actives have a fitted effect of over 30% in size)). Settings: HTR2A-CHO cells, calcium flux fluorescence, agonist mode; series mostly up to 76.8 µM; activation: at the top concentration.
Sequence of 5-hydroxytryptamine receptor 2A (Homo sapiens) (P28223 whole entry, looked up): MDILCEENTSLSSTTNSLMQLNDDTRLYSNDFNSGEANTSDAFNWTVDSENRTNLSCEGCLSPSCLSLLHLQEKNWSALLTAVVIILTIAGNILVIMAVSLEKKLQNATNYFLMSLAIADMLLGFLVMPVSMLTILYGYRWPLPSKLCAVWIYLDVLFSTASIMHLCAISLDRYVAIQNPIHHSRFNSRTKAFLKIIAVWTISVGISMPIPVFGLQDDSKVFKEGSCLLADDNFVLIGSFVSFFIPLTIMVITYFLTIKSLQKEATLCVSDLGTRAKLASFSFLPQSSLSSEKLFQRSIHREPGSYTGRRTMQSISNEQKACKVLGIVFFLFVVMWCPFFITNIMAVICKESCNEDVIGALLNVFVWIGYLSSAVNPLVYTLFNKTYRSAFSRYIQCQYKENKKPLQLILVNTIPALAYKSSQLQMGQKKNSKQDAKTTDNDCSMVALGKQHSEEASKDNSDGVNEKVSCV
In short: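 CHO cells stably expressing human HTR2A, plated 18 h, loaded with calcium dye 1 h at 37 C. Agonist mode: compounds added and intracellular calcium fluorescence recorded kinetically for 2 min at 1 sec intervals.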
% is scaled to controls: 0 for no effect and ±100 for the full control effect.

Row | Structure (SMILES) | activation
1 | CC[N+](C)(CC)CCOC(=O)C1c2ccccc2Oc2ccccc21 | 1.03% [at 35.6 µM] (inactive)
2 | C/C=C1/C(=O)C[C@H]2[C@@H]3CCC4=CC(=O)CC[C@]4(C)[C@H]3CC[C@]12C | 0.327% (inactive)
3 | O=C(NN1CCCC1)NS(=O)(=O)c1ccc(Cl)cc1 | -0.202% [at 35.6 µM] (inactive)
4 | O=C1CC[C@@H](C(=O)O)N1 | -10.1% [at 35.6 µM] (inactive)
5 | C1C2OC2C2C1C1CC2C2OC12 (centres undefined) | 3.19% (inactive)
6 | Cc1ccc(C#N)cc1 | 1.7% (inactive)
7 | CC[C@@]1(c2ccccc2)NC(=O)N(C)C1=O | -1.93% [at 35.6 µM] (inactive)
8 | CC[C@H]1O[C@]2(CC[C@@H]1C)C[C@@H]1C[C@@H](C/C=C(\C)C[C@@H](C)/C=C/C=C3\CO[C@@H]4[C@H](O)C(C)=C[C@@H](C(=O)O1)[C@]34O)O2 | -0.207% (inactive)
9 | O=CNc1ccccc1 | -0.115% (inactive)
10 | FC(F)(Cl)C(F)(Cl)Cl | 3.55% (inactive)
11 | CCN(C(=O)N(CC)c1ccccc1)c1ccccc1 | -0.0467% (inactive)
12 | CCCCCC/C=C/C=O | -0.256% (inactive)
13 | CC(C)COC(=O)CCCCC(=O)OCC(C)C | 2.5% (inactive)
14 | CCOc1ccc(NC(=O)CC(C)=O)cc1 | -3.14% (inactive)
15 | CCOC(=O)CC(=O)c1ccccc1 | -6.1% (inactive)
16 | Cc1ccccc1Br | 0.335% (inactive)
17 | CCOC(=O)[C@@](C)(N)Cc1ccc(O)c(O)c1 | 2.95% [at 35.6 µM] (inactive)
18 | CC1(C)SC(C)(C)SC(C)(C)S1 | -2.69% (inactive)
19 | NCCCCCCNCCCCCCN | 13.6% (inactive)
20 | Oc1cc2ccccc2c2ccccc12 | 2.79% (inactive)
21 | CCCCCCC(C)Nc1ccc(Nc2ccccc2)cc1 (centres undefined) | 3.09% (inactive)
22 | CC(C)(C)C(=O)CCc1ccc(Cl)cc1 | 0.375% (inactive)
23 | CC(C)COC(=O)COc1ccc(Cl)cc1Cl | 0.459% (inactive)
24 | C=C(C)c1cccc(C(=C)C)c1 | -2.83% (inactive)
25 | CC(C)(C)C1CCCCC1=O (centres undefined) | 3.84% (inactive)
26 | CC(C)NCC(O)c1cc(O)cc(O)c1 (centres undefined) | 4.83% [at 35.6 µM] (inactive)
27 | O=C=NCC1CCCC(CN=C=O)C1 (centres undefined) | 5.71% (inactive)
28 | NNc1nc(-c2ccccc2)cs1 | -0.0315% (inactive)
29 | COc1ccc(OC)c(Cl)c1 | -7.19% (inactive)

These compounds were tested against Muscarinic acetylcholine receptor M1 (Homo sapiens) (UniProt P11229) (assay: Cholinergic receptor muscarinic 1 (CHRM1) small molecule antagonists, cell-based qHTS assay (AID 1963588; also: nearly all actives have a fitted effect of over 40% in size; also: potency is read from the fitted curve at half-maximal effect)). Settings: CHRM1-CHO antagonist mode, calcium flux fluorescence; series mostly up to 61.5 µM; activity, negative = inhibition: at the top concentration.
Sequence of Muscarinic acetylcholine receptor M1 (Homo sapiens) (P11229 whole entry, looked up): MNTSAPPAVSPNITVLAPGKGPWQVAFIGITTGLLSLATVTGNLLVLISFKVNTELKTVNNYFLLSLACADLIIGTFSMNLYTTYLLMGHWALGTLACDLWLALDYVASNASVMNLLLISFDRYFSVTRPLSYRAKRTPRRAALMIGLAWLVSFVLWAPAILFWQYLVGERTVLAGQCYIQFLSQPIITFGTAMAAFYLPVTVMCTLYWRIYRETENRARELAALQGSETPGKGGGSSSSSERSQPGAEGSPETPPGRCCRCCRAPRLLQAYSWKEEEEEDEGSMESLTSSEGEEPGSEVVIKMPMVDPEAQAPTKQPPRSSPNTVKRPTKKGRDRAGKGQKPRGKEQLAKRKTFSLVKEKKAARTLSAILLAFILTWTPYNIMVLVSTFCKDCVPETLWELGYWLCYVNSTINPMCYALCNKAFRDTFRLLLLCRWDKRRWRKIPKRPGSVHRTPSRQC
In short: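 CHRM1-CHO calcium-flux assay, antagonist mode. Cells were seeded 18 h, dye-loaded 1 h at 37 C and given compound for 5 min at RT, then acetylcholine was added at 50nM. FDSS fluorescence was read 3 min; 15 concentrations, three runs.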

Row | Structure (SMILES) | activity, negative = inhibition | Potency
30 | CCCNCCC | 5% (inactive) | 
31 | Cc1ccc(C#N)cc1 | 18.2% (inactive) | 
32 | CC[C@@]1(c2ccccc2)NC(=O)N(C)C1=O | 7.69% [at 28.3 µM] (inactive) | 
33 | CC[C@H]1O[C@]2(CC[C@@H]1C)C[C@@H]1C[C@@H](C/C=C(\C)C[C@@H](C)/C=C/C=C3\CO[C@@H]4[C@H](O)C(C)=C[C@@H](C(=O)O1)[C@]34O)O2 | -22.5% (inactive) | 
34 | FC(F)(Cl)C(F)(Cl)Cl | -23.8% (inactive) | 
35 | CCN(C(=O)N(CC)c1ccccc1)c1ccccc1 | -1.19% (inactive) | 
36 | CCCCCC/C=C/C=O | 4.62% (inactive) | 
37 | CCCCCCCCCCO[C@@H]1O[C@H](CO)[C@@H](O)[C@H](O)[C@H]1O | -2.57% (inactive) | 
38 | CCOc1ccc(NC(=O)CC(C)=O)cc1 | -5.25% (inactive) | 
39 | CCOC(=O)CC(=O)c1ccccc1 | 6.44% (inactive) | 
40 | NCCCC(N)(C(=O)O)C(F)F (centres undefined) |  | 163 nM (active)
41 | Cc1ccccc1Br | 1.52% (inactive) | 
42 | CCCCCCCCS(=O)(=O)O | -0.357% (inactive) | 
43 | CCOC(=O)[C@@](C)(N)Cc1ccc(O)c(O)c1 | -15% [at 28.3 µM] (inactive) | 
44 | CC1(C)SC(C)(C)SC(C)(C)S1 | 4.76% (inactive) | 
45 | CCN(CC)CCNC(C(=O)OCCC(C)C)c1ccccc1 (centres undefined) |  | 516 nM (active)
46 | Oc1cc2ccccc2c2ccccc12 | -11.3% (inactive) | 
47 | CCCCCCC(C)Nc1ccc(Nc2ccccc2)cc1 (centres undefined) | -19.5% (inactive) | 
48 | CCCCCCCCCCCCCOC(=O)CCSCCC(=O)OCCCCCCCCCCCCC | 18% [at 12.6 µM] (inactive) | 
49 | CC(C)(C)C(=O)CCc1ccc(Cl)cc1 | 4.1% (inactive) | 
50 | CC(C)COC(=O)COc1ccc(Cl)cc1Cl | -0.719% (inactive) | 
51 | C=C(C)c1cccc(C(=C)C)c1 | 1.71% (inactive) | 
52 | CC(C)(C)C1CCCCC1=O (centres undefined) | -7.06% (inactive) | 
53 | COC(=O)CC(=O)C(C)(C)C | -4.56% (inactive) | 
54 | CC(C)NCC(O)c1cc(O)cc(O)c1 (centres undefined) | 1.83% [at 28.3 µM] (inactive) | 
55 | NNc1nc(-c2ccccc2)cs1 | -10.1% (inactive) | 
56 | O=Cc1cc(O)ccc1Br | -3.44% (inactive) | 
57 | Cc1ccc(C)c([N+](=O)[O-])c1 | -24.8% (inactive) | 
58 | CCN(CC)C(=O)c1ccc(O)c(OC)c1 | 6.5% [at 28.3 µM] (inactive) | 
59 | Cc1cccc(NC(=S)N(C)C)c1 | 18.6% (inactive) | 
